# proKLK7 act: proKLK7 (human) activation, primary screen | 370,000 compounds, 0.9% hits | activation, % at 7 µM | purified proKLK7, EDANS-DABCYL substrate fluorescence; 100% is mature enzyme control, 0% vehicle | P49862;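 active = activation above the mean of all tested compounds plus 3 SD, computed per campaign excluding outliers beyond control limits, cut at about 13% in these data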
# Target sequence (P49862 whole entry, looked up): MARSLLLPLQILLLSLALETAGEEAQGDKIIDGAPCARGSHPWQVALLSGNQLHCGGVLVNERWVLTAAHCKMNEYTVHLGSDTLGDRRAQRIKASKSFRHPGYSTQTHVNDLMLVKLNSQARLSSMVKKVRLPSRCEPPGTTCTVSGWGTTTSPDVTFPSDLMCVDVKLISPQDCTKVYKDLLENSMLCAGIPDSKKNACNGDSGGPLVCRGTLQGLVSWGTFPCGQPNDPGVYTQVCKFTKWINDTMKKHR
# PLC-gamma1 inh: blocks human PLC-gamma1 enzyme activity. P19174. purified PLC-gamma1, fluorogenic substrate, fluorescence. inhibition, % at 12.2 µM. 370,000 compounds, 0.84% hits. AID 720700; in the data active = inhibition above about 9.5%
# ADAM10 inh: inhibitors of human ADAM10. recombinant ADAM10, EDANS/DABCYL FRET peptide cleavage, 3 h. inhibition, % at 7 µM. 370,000 compounds, 0.62% hits. AID 720582;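 active = inhibition above a per-campaign cutoff equal to the mean of compounds falling between control-based bounds plus 3 SD, cut at about 20% in these data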;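 note: 0% = DMSO wells while the 100% control is not disclosed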
# PLC-beta3 inh: inhibitors of human phospholipase C beta3; Q01970; Purified PLC-beta3, fluorogenic substrate, fluorescence; inhibition, % at 12.2 µM; 370,000 compounds, 0.18% hits; AID 720704; in the data active = inhibition above about 11%;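 note: 0% = median of compound wells on plate and 100% = full blocker control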
# ADAM17 inh: ADAM17 inhibition, QFRET primary screen; recombinant ADAM17, EDANS/DABCYL FRET peptide cleavage; AID 720648; 370,000 compounds, 0.83% hits; inhibition, % at 6.95 µM; P78536;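 active = inhibition above the mean of compounds lying between control limits plus 3 SD, set per campaign, cut at about 8.5% in these data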;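 note: 0% = DMSO-only wells as the low control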
# ADAM10 counter: ADAM10 inhibition, counter-screen for ADAM17 exosite hits | shares compounds with ADAM17 inh | recombinant ADAM10, EDANS/DABCYL FRET peptide cleavage, 3 h | 2,900 compounds, 47% hits | inhibition, % at 6.95 µM | AID 743256;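 active = mean inhibition over the triplicate runs exceeds the activity threshold set in the earlier primary screen, cut at about 20% in these data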;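 note: 0% = DMSO wells and 100% = marimastat wells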
# ADAM17 confirm: confirmation of inhibitors of human ADAM17. shares compounds with ADAM17 inh. recombinant ADAM17, EDANS/DABCYL QFRET peptide cleavage. inhibition, % at 6.95 µM. 2,900 compounds, 65% hits. AID 743257;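 active = mean inhibition across replicates above the hit cutoff set in the primary screen, cut at about 8.5% in these data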;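 note: 0% = DMSO wells and 100% = marimastat wells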
# * = called active by the depositor; i = inactive; nt = no result shown. A selection: hits, their analogues and other compounds. The true share with any hit is near 2.9%.
SMILES,proKLK7 act,PLC-gamma1 inh,ADAM10 inh,PLC-beta3 inh,ADAM17 inh,ADAM10 counter,ADAM17 confirm
O=C(Nc1cccc(F)c1)N(Cc1ccc(Cl)cc1)CC(O)C(F)(F)F (stereo not given),-0.6,6.2,9.2,3.6,9.9*,36.0*,19.6*
COc1ccc(OC)c(C2C(C(N)=O)=C(C)Nc3nc(-c4cccc(Cl)c4)nn32)c1 (stereo not given),0.7,-4.0,-0.5,-1.3,9.3*,10.2,6.5
Cn1c(=O)c2cc(NC(=O)CCc3cccc(Cl)c3)ccc2n1Cc1cccc(C(F)(F)F)c1,-0.8,-38.7,-148.3,-52.7,-40.4,nt,nt
CC(=O)N1CC(C)Sc2ccc(S(=O)(=O)NCCc3ccc(C)cc3)cc21 (stereo not given),0.1,5.7,11.1,-2.3,9.3*,1.0,5.9
C[C@@H]1CC=C[C@H]2[C@H]1C(=O)N(Cc1ccccc1)[C@H]2c1ccc(-c2ccoc2)cc1F,0.4,4.6,17.9,-2.4,12.6*,10.2,8.2
Cc1cccc(Cn2cc(COC(=O)N3CCCC3)nn2)c1,-0.7,0.1,-8.0,-3.0,-2.6,nt,nt
O=c1nc2sc3ccccc3n2c(=O)n1-c1ccc(Cl)cc1,0.4,-0.1,0.5,1.1,-5.6,nt,nt
CC(NCc1ccco1)C(=O)N1CCOCC1 (stereo not given),0.6,0.4,-3.6,-0.7,0.1,nt,nt
CCc1nnc(NC(=O)[C@@H](NS(=O)(=O)c2ccc3c(c2)OCCO3)C(C)C)s1,-0.3,-8.1,-4.9,7.6,6.3,nt,nt
c1ccc2cc3[nH]c(CNc4nc(N5CCOCC5)nc5c4ncn5-c4ccsc4)nc3cc2c1,nt,-16.7,9.4,-23.9,6.0,nt,nt
CCC(C(=O)O)N1C(=O)/C(=C/c2cccn2C)SC1=S (stereo not given),0.2,2.6,19.1,-10.3,8.8*,17.4,11.6*
O=C(CCc1ccccc1)N[C@H]1[C@H](OC(=O)c2cnccn2)CCC[C@]12C(=O)N(Cc1ccccc1)c1ccccc12,-0.2,1.6,-4.0,-3.9,-1.4,nt,nt
COC(=O)[C@H](CC(C)C)NCc1cccc(CN[C@@H](CC(C)C)C(=O)OC)c1,-0.7,6.4,6.8,5.0,8.9*,7.3,3.5
NC(=O)CNCCC(c1ccccc1)c1ccccc1,0.0,5.4,10.7,3.9,9.8*,-1.5,-0.1
OC(c1ccccc1)(c1ccccc1)C1CCN(CCCOc2cccc(F)c2)CC1,0.2,4.0,-10.4,0.0,-4.6,nt,nt
Cc1ccc(O)c(NC(=O)c2cc(C)no2)c1,-0.5,1.7,7.6,-1.5,-0.3,nt,nt
Cc1csc(-c2cnn(-c3ccccc3)c2NC(=O)c2ccc(C(F)(F)F)cc2)n1,-0.2,2.3,12.6,0.7,9.3*,17.8,11.2*
O=C(NCc1ccc(F)cc1)C1CCN(c2cnccn2)CC1,1.1,-18.0,-16.1,-25.0,-9.2,nt,nt
COc1ccc([C@H]2C[C@H](O)[C@@H](n3cc(COC(=O)c4ccccc4)nn3)CN2Cc2cccs2)cc1,0.7,4.2,6.9,8.6,9.3*,8.0,3.6
CCn1c2c(c3cc(Br)ccc31)CCC/C2=N\O,-0.6,6.2,15.8,-2.2,9.5*,0.5,5.6
CCOC(=O)C1(C)CCCCCN1C(=O)c1ccc(C(F)(F)F)nc1C (stereo not given),0.4,3.8,-7.6,4.7,0.6,nt,nt
O=C(c1cc2c(=O)n3ccccc3nc2s1)N1CCN(Cc2ccc3c(c2)OCO3)CC1,-4.1,-267.3,i,-370.0,-265.3,nt,nt
OCc1cccc[n+]1CCc1ccccc1,0.5,0.1,-0.5,-2.8,10.8*,-10.7,-0.9
CCN(CC)C(=O)CN(c1cc2c(cc1OC)oc1ccccc12)S(=O)(=O)c1ccc(C)cc1,-0.1,6.0,19.2,4.3,15.5*,-0.1,7.7
CCCOc1ccc(F)cc1-c1cc(C(=O)NCc2cccc(C(F)(F)F)c2)[nH]n1,-0.1,1.3,15.0,-0.9,9.7*,22.4*,15.1*
SMILES,proKLK7 act,PLC-gamma1 inh,ADAM10 inh,PLC-beta3 inh,ADAM17 inh,ADAM10 counter,ADAM17 confirm
Cn1nc(C(F)(F)F)c(C(=O)Nc2ccc(F)cc2F)c1Sc1cccc(C(F)(F)F)c1,-0.6,4.9,14.6,5.0,9.8*,10.3,8.4
C[C@@H]1CN([C@H](C)CO)C(=O)c2c(c3ccccc3n2C)-c2ccccc2CO[C@H]1CN(C)Cc1ccc(-c2ccccc2)cc1,0.3,4.4,8.1,0.9,8.9*,17.0,8.2
CC1CN(S(=O)(=O)c2ccc(NC(=O)c3cc(-c4ccccc4O)n[nH]3)cc2)CC(C)O1 (stereo not given),-0.2,3.5,23.6*,2.9,11.8*,18.4,14.1*
C[C@H]1C2CC(OC(=O)Nc3cccc(Cl)c3)C(C2)[C@H]2CCCCN21 (stereo not given in full),0.4,-0.1,-5.1,-3.6,-6.6,nt,nt
O=C(NNc1ccccc1Br)C(=O)n1ccc2ccccc21,-0.1,4.2,16.8,8.1,9.5*,-5.0,0.8
O=C(CC(c1ccccc1)c1cc(Br)ccc1O)NCc1ccco1 (stereo not given),-0.2,-2.5,-2.1,2.1,-0.2,nt,nt
COc1ccc(C2CC2/C(=N/O)c2ccccc2)cc1 (stereo not given),-0.4,3.5,-3.6,-3.6,0.6,nt,nt
O=c1oc(-c2ccccc2[N+](=O)[O-])nc2ccccc12,-0.1,0.8,-4.8,3.3,-0.7,nt,nt
CCCCNC(=O)C1CCCN1C(=O)Nc1ccc(Cl)cc1 (stereo not given),0.0,3.1,1.6,4.7,1.1,nt,nt
O=[N+]([O-])c1cc(-n2cnnn2)ccc1N1CCC(Cc2ccccc2)CC1,-0.2,2.7,26.4*,1.0,11.9*,13.0,9.2*
CCN1CCN(CCCNC(=O)c2cc3c(=O)[nH]c4ccccc4c3s2)CC1,10.7,-81.4,i,-120.6,-163.2,nt,nt
c1ccc(CCNc2ccc3ncc(-c4cccc5ccccc45)n3n2)nc1,-12.9,-132.5,-300.0,-189.5,-95.6,nt,nt
CC(=O)N[C@@H]1C[C@@H]2O[C@H](CO)CC[C@@H]2O[C@@H]1CCc1ccc(-c2ccc(F)cc2)cc1,0.2,2.7,-1.3,-4.6,-0.3,nt,nt
Cc1ccc(S(=O)(=O)N2CC3(O)CN(C(=O)OC(C)C)N(C(=O)OC(C)C)CC3(OC(=O)Nc3cccs3)C2)cc1 (stereo not given),-0.3,1.5,18.9,2.5,9.4*,31.4*,13.1*
COC(=O)[C@]12CCCCC=C1N(Cc1ccc3c(c1)OCO3)C(=O)[C@H](CC(=O)NCc1cccc3ccccc13)C2,0.2,3.5,19.0,2.2,8.9*,33.3*,22.3*
O=C(NCc1ccco1)/C(=C/c1cccc(C(F)(F)F)c1)c1nc2ccccc2[nH]1,-1.0,-50.1,-70.2,-62.4,-24.4,nt,nt

# Source: PubChem BioAssay
